The source of these data is PubChem BioAssay AID493221 (Johns Hopkins Ion Channel Center, 2011).

Among all 2,400 compounds or so, about 1,700 (71%) were called active.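 The calls were made as follows: active = choline transporter activity left, mean of duplicates at 10 µM, below buffer-only control mean minus 3 SD; inactive = the rest.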 So high a share suggests a set chosen from earlier hits. The list is a sample of the results.

The target of this assay is High affinity choline transporter 1 (Homo sapiens) (UniProt Q9GZV3). The assay is described as follows: human choline transporter blockers – cell-based, membrane potential dye, duplicate, confirmation (AID 493221). Particulars: CHT-expressing cells, at 10 µM, LV-to-AA substituted CHT, HEK293 cells.
Chain of High affinity choline transporter 1 (Homo sapiens) (Q9GZV3 whole entry, looked up): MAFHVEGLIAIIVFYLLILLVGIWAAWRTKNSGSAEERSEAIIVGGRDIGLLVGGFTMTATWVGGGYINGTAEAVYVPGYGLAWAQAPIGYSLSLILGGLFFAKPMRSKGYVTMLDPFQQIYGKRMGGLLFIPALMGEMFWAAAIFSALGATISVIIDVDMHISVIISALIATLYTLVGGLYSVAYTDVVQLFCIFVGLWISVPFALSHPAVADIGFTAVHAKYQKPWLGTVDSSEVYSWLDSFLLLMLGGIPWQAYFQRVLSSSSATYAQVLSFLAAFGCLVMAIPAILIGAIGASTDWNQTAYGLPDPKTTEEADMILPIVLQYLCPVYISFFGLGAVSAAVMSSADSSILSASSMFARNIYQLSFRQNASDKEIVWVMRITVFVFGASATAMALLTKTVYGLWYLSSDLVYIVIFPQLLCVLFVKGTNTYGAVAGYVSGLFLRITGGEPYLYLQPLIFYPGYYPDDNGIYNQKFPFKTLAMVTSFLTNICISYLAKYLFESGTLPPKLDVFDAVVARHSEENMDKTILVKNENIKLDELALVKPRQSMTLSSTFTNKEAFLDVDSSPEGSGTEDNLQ
With `COC(=O)c1ccccc1NC(=O)Cn1nc(C(F)(F)F)c2c1CCC2`, the CHT activity remaining % of control (hits give low values) result is “inactive”. Take `O=S(=O)(c1cccc(-c2nnc(SC(F)F)n2-c2ccccc2)c1)N1CCCCC1`: the CHT activity remaining % of control (hits give low values) entry was “inactive”. On to `CC(C)n1c(=S)[nH]c2cc(C(F)(F)F)ccc21`, for which the CHT activity remaining % of control (hits give low values) was 59.3% (active). Take `CC(=O)N1CCN(S(=O)(=O)c2cccc(C(=O)NC3CCC(C)CC3)c2)CC1` (stereo not given): the CHT activity remaining % of control (hits give low values) was 70.5% (active). For the compound `Cc1ccc(SC(CC(=O)c2ccc(C(C)(C)C)cc2)C(=O)O)cc1` (stereo not given), the CHT activity remaining % of control (hits give low values) is 42% (active). Regarding `Cc1[nH]c2ccccc2c1C(=O)CN1CCCC(C)C1` (stereo not given), the CHT activity remaining % of control (hits give low values) was 60.9% (active). In the case of `CCCCOc1ccc(Cl)cc1CSc1nncn1N`, the CHT activity remaining % of control (hits give low values) entry was “inactive”. In the case of `O=C(Nc1ccn(Cc2ccccc2)n1)c1n[nH]c([N+](=O)[O-])c1Cl`, the CHT activity remaining % of control (hits give low values) is 48.6% (active). For `O=C(/C=C/c1cn(-c2ccccc2)nc1-c1ccc2c(c1)OCCO2)NCCCN1CCOCC1`, the CHT activity remaining % of control (hits give low values) is 26.1% (active). With `Cc1ccc2nc(Nc3ccccc3)cc(C)c2c1`, the CHT activity remaining % of control (hits give low values) was 49.7% (active).

As to `O=C(OCC(=O)c1c[nH]c2ccccc12)c1cccc(O)c1`, the CHT activity remaining % of control (hits give low values) was 56% (active). Consider `CCCCCn1c(=O)[nH]c2cc(C(=O)NCCCN3CCCCC3C)ccc2c1=O` (stereo not given), for which the CHT activity remaining % of control (hits give low values) was 35.4% (active).

Regarding `C/C(=N\NC(N)=S)c1cccnc1`, the CHT activity remaining % of control (hits give low values) result was “inactive”. On to `CCOC(=O)N1CCN(C(=O)C2CCN(c3ncnc4c3sc3cccc(F)c34)CC2)CC1`, for which the CHT activity remaining % of control (hits give low values) was 68.8% (active).

Regarding `CCCCn1c(SCC(=O)NCC2CCCO2)nc2ccc(N3CCOCC3)cc2c1=O` (stereo not given), the CHT activity remaining % of control (hits give low values) result is “inactive”.

On to `Cc1ccc(CS(=O)(=O)c2ncc(Cl)c(C(=O)Nc3nnc(C)s3)n2)cc1`, for which the CHT activity remaining % of control (hits give low values) is 25.2% (active). Consider `CC(Oc1ccc2ccccc2c1)C(=O)NNC(=S)NC(=O)c1ccco1` (stereo not given), for which the CHT activity remaining % of control (hits give low values) was 67% (active). To `CCOCCCN(C)C1CCN(C(=O)c2oc3ccccc3c2NC(=O)COc2cccc(C)c2)CC1` belongs 44.8% (active); to `CC(NC(=O)c1ccc(N2CCNCC2)c([N+](=O)[O-])c1)C12CC3CC(CC(C3)C1)C2` (stereo not given), 52.3% (active); to `CCc1ccccc1N1CN(Cc2ccco2)CNC1=S`, “inactive”.

Turning to `CCc1cc2c(N3CCN(c4nnc(CC)s4)CC3)ncnc2s1`, the CHT activity remaining % of control (hits give low values) was 67.1% (active). In the case of `Oc1c(Cl)cc(Cl)c(Cl)c1Cc1c(O)c(Cl)cc(Cl)c1Cl` it was 10.1% (active). To `O=C(O)CC1=C(Nc2ccccc2)C(=O)N(c2ccccc2)C1c1ccc(Cl)cc1` (stereo not given) belongs 26.7% (active); to `COc1cc2ccccc2cc1C(=O)Nc1ccc(S(=O)(=O)Nc2cc(C)on2)cc1`, 49.4% (active); to `CCCCCn1c(=O)c(C(=O)OCC)c(Cl)c2ccccc21`, 45.3% (active). Turning to `O=C(Nc1ccc(F)c(Cl)c1)C1CCN(S(=O)(=O)c2cccnc2)CC1`, the CHT activity remaining % of control (hits give low values) is 38.1% (active). For the compound `CC(=O)c1ccc(Oc2cc(C)nc(-n3nc(C)cc3C)n2)cc1`, the CHT activity remaining % of control (hits give low values) result is “inactive”.

Take `Cn1c2ccccc2c(=O)c2c(O)cccc21`: the CHT activity remaining % of control (hits give low values) is 65.5% (active). Turning to `Cc1ccccc1-n1nnc2c(=O)oc3ccccc3c21`, the CHT activity remaining % of control (hits give low values) result is “inactive”. In the case of `Cc1ccc2c(C)c(C(=O)N3CCC(N4CCC(C(=O)NC5CC5)CC4)CC3)oc2c1`, the CHT activity remaining % of control (hits give low values) is 61.6% (active). As to `COc1ccc(N2C(=O)CNC2=S)cc1`, the CHT activity remaining % of control (hits give low values) result was “inactive”. `Cc1ccc(C(=O)N/C(=C/C=C/c2ccccc2)C(=O)NCc2ccco2)cc1`: the CHT activity remaining % of control (hits give low values) is 47.3% (active).

For `O=S(=O)(Nc1ccc(Cl)cn1)c1cnc(Cl)c(Br)c1`, the CHT activity remaining % of control (hits give low values) result is “inactive”. In the case of `C/C(=N\Nc1nc2ccccc2[nH]1)c1cccs1` it was 19.1% (active); in that of `COc1ccc(C(=O)NNC(=S)NC(=O)c2ccccc2)cc1`, 59.6% (active); in that of `O=C(Cn1ncc2c3ccccc3n(Cc3ccccc3)c2c1=O)NCCCN1CCOCC1`, 32.8% (active).

For the compound `Cc1cc(OC(C)C(=O)Nc2ccc(S(=O)(=O)Nc3onc(C)c3C)cc2)cc(C)c1Cl` (stereo not given), the CHT activity remaining % of control (hits give low values) is 57.7% (active). `CCC(=O)Nc1nnc(S(=O)(=O)N(CC(C)C)c2ccccc2)s1`: the CHT activity remaining % of control (hits give low values) result was “inactive”.

Turning to `COc1ccc(C(CNC(=O)c2cccc(NS(=O)(=O)c3ccc(C)c(F)c3)c2)N2CCCC2)cc1` (stereo not given), the CHT activity remaining % of control (hits give low values) is 38.4% (active). To `CC1(C)SC2C(NC(=O)COc3ccccc3)C(=O)N2C1C(=O)O` (stereo not given) belongs “inactive”; to `COc1ccc(C(=O)NC(Cc2ccc(OC(=O)c3ccc(OC)cc3)cc2)C(=O)O)cc1` (stereo not given), 18.8% (active). `COc1ccc(C(=O)NC(C)c2nccs2)cc1OC1CCN(C(C)C)CC1` (stereo not given): the CHT activity remaining % of control (hits give low values) was 22.1% (active). Take `O=C(c1c(F)cccc1Cl)N1CCN(S(=O)(=O)c2ccc3c(c2)OCCCO3)CC1`: the CHT activity remaining % of control (hits give low values) result was “inactive”. With `COc1nc(OC)nc(N(C)CCO)n1`, the CHT activity remaining % of control (hits give low values) result was “inactive”.

Take `CCC(C(=O)N1CCOCC1)n1c(C(=O)OC)cc2occc21` (stereo not given): the CHT activity remaining % of control (hits give low values) was 55% (active).

On to `CC(C(=O)NC1CCS(=O)(=O)C1)N1C(=O)/C(=C/c2ccc(Cl)cc2)SC1=S` (stereo not given), for which the CHT activity remaining % of control (hits give low values) is 69.7% (active). In the case of `Cc1cc(NS(=O)(=O)c2ccc(NC(=O)C(C)Oc3cccc(C)c3C)cc2)nc(C)n1` (stereo not given) it was 13.3% (active); in that of `Cc1cccc(-c2nc3ccc(C(=O)NCCN4CCN(C)CC4)cc3nc2-c2cccc(C)c2)c1`, 40% (active); in that of `COc1ccc2c(c1)OC(O)(C(F)(F)C(F)F)CC2=O` (stereo not given), 25.8% (active). As for `Cc1c(C(=O)OC(C)C)sc(NC(=O)c2cccnc2)c1C#N`, the CHT activity remaining % of control (hits give low values) was 61.9% (active).
